Screens (PubChem)
Sfp inh: inhibitors of Bacillus subtilis Sfp phosphopantetheinyl transferase | Biochemical Sfp PPTase activity, qHTS | Potency, µM, without a hit: largest response in the series, negative = inhibition, most hits filed as inhibitors | 310,000 compounds, 3.5% hits | AID 1490;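 also: the enzyme is Sfp with the accession as filed and its product quenches rhodamine fluorescence; potency is read from the fitted curve at half-maximal effect; 0% = enzyme reaction without inhibitor and -100% = no enzyme wells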
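After 15 min at room temperature with compound, 15 nM Sfp received 5 uM rhodamine-CoA plus 12.5 uM BHQ-2-ybbR (50 mM Hepes pH 7.6, 10 mM MgCl2). Rate came from the fluorescence difference over 30 min, ex 525/em 598 nm.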
Tau fibril ThT: blocks human tau fibril formation measured by thioflavin T | recombinant tau K18 P301L, heparin-induced fibrillization, ThT fluorescence | Potency, µM (series often up to 57.4 µM), for inactives: top-dose activity, negative = inhibition, usual class: inhibitors | 270,000 compounds, 2.1% hits | AID 1460; also: potency is read from the fitted curve at half-maximal effect; nearly all actives have a fitted effect of over 55% in size
Target sequence (P10636 561-689 P618L limits assumed): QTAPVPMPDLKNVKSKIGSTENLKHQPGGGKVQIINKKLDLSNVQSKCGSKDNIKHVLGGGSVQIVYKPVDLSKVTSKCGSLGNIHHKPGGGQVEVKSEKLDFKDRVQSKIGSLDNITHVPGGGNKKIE
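Recombinant human tau K18 fragment […] carrying P301L, 15 uM unlabeled plus 0.24 uM Alexa 594-labeled, was fibrillized with 20 uM heparin in 100 mM sodium acetate pH 7 for 6 hr at 37 C; 30 uM ThT fluorescence read after 1 hr.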
Tau fibril FP: tau fibrillization inhibition (FP). P10636. K18 P301L tau heparin fibrillization, Alexa594 FP, 6 h. Potency, µM (highest dose often 57.7 µM), for the others: at the highest dose activity, negative = inhibition, hits mostly inhibitors. 280,000 compounds, 0.39% hits. AID 1468; also: potency is read from the fitted curve at half-maximal effect; nearly all actives have a fitted effect of over 55% in size
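K18 P301L tau (15 uM unlabeled/0.24 uM Alexa 594-labeled, final) + compound + heparin 20 uM final; 100 mM NaOAc pH 7; 6 hr 37 C; ThT 30 uM final added, 1 hr RT; FP ex 555/em 632 nm.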
Coupling enz: coupling enzyme interference in Giardia aldolase counter-screen; coupling enzyme system counterscreen, AmpLite Red fluorescence; activity change, negative = inhibition, % at 58.2 µM, hits read low; 290,000 compounds, 0.67% hits; AID 2472; in the data active = activity change below about -30%
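First, compound is pin-transferred into glyceraldehyde-3-phosphate coupling-enzyme reagent at 57.5 uM final and held 10 min at RT. Next, substrate, coupling system and AmpLite Red are added. After 20 min RT, fluorescence (525/598 nm) is read.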
Tau fluor cs: counter-screen for tau fibril formation inhibitors; AID 1463; Potency, µM (top dose mostly 57.7 µM), for the others: top-dose activity change, negative = decrease; 280,000 compounds, 0.93% hits; tau K18 P301L (four-repeat tau fragment) Alexa594 fluorescence, heparin fibrillization; also: potency is read from the fitted curve at half-maximal effect; nearly all actives have a fitted effect of over 55% in size
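Human K18 P301L tau (15 uM unlabeled plus 0.24 uM Alexa 594-labeled, final) in 100 mM sodium acetate pH 7 was mixed with compound and 20 uM heparin and incubated 6 hr at 37 C.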
* = called active by the depositor; [ ] = dose if it differs, or a comment. Rows were chosen to be rich in hits. Some 5.2% of all compounds tested hit in one or more screens of this group. Unless noted, calls follow the shape of the dose curve; as a rule, active = well fitted curve in the direction sought with a large enough effect; inconclusive = small, poorly fitted or top-dose-only effect, or another doubt; inactive = no such curve, though single readings can be large; an effect the other way counts as inactive or inconclusive. Unless noted, % is scaled to controls: 0 for no effect and ±100 for the full control effect.

Screening CCCCC(=O)Nc1ccc(OCc2cc(=O)n3ccc(C)cc3n2)cc1 returned Tau fibril ThT -14%, Tau fibril FP 1% and Tau fluor cs 3%.
Screening CC(C)CSC1=NSC2=NC(=O)/C(=C\c3coc4ccccc4c3=O)C(=N)N12 returned Sfp inh -20%, Tau fibril ThT 28µM*, Tau fibril FP inconclusive, Coupling enz 8 and Tau fluor cs inconclusive.
For O=C(NC1CC1)c1cc(-c2ccco2)nc2ccccc12 the results were Sfp inh 45µM*, Tau fibril FP -8%, Coupling enz 0 and Tau fluor cs -29%.
`Cc1cccc(/C=C/C(=O)c2cc(Br)ccc(=O)c2O)c1` gave Sfp inh 14µM*, Tau fibril ThT 14µM*, Tau fibril FP inconclusive, Coupling enz 0 and Tau fluor cs inconclusive.
Screening O=C(Nc1nc2c(s1)CCc1ccccc1-2)c1cccs1 returned Sfp inh -10%, Tau fibril ThT inconclusive, Tau fibril FP -14%, Coupling enz -11 and Tau fluor cs inconclusive.
`COc1cccc(CNC(=O)CCCCCn2c(=S)[nH]c3ccc(N4CCOCC4)cc3c2=O)c1` gave Sfp inh 79µM*, Tau fibril ThT 2%, Tau fibril FP 0%, Coupling enz -23 and Tau fluor cs -12%.
FC(F)(F)C(F)(F)C(F)(F)C(F)(F)C(F)(F)C(F)(F)C(F)(F)C(F)(F)Br was read as Sfp inh 21%.
For COC(=O)c1c(N)n(-c2ccc(NC(C)=O)cc2)c2nc3ccccc3nc12 the results were Sfp inh -6%, Tau fibril ThT inconclusive, Tau fibril FP 12%, Coupling enz -30* and Tau fluor cs -8%.
`Cc1ccc(Cl)cc1N1CCN(C(=O)Cn2cnc3sc(C)c(S(=O)(=O)N4CCC(C)CC4)c3c2=O)CC1` gave Tau fibril ThT inconclusive, Tau fibril FP -9% and Tau fluor cs -24%.
`Cc1ccc(C(c2c(O)nc3n(c2=O)CCS3)c2c(O)nc3n(c2=O)CCS3)cc1` gave Sfp inh inconclusive, Tau fibril ThT -17%, Tau fibril FP 1%, Coupling enz 9 and Tau fluor cs 6%.
`COc1ccc2[nH]cc(CCNc3ncnc4ccc(-c5cccc(C#N)c5)cc34)c2c1` gave Sfp inh -22% and Coupling enz -11.
Screening CNC(=O)c1cc2cccc(OC)c2oc1=O returned Sfp inh 17%, Tau fibril ThT -3%, Tau fibril FP 5%, Coupling enz -2 and Tau fluor cs 3%.
C(=N\c1nccs1)/c1c[nH]c2ccccc12 was read as Sfp inh 45µM*, Tau fibril ThT -10%, Tau fibril FP 2%, Coupling enz -12 and Tau fluor cs -7%.
`N#CC1=C(S)N(c2ccc(F)cc2)C2(CCCCC2)NC1=O` gave Sfp inh 20µM*, Tau fibril ThT 32µM*, Tau fibril FP 28µM*, Coupling enz 9 and Tau fluor cs -18%.
`Nc1nn2cc(-c3ccc(Br)cc3)nc2c2ccccc12` gave Sfp inh -14%, Tau fibril FP inconclusive, Coupling enz 0 and Tau fluor cs inconclusive.
O=C(COC(=O)c1ccc(Br)o1)Nc1nc2ccccc2s1 was read as Sfp inh 14%, Tau fibril ThT inconclusive, Tau fibril FP -5%, Coupling enz -1 and Tau fluor cs inconclusive.
For COc1ccc(Nc2ncnc3c2cnn3-c2ccccc2)cc1OC the results were Sfp inh 4%, Tau fibril ThT inconclusive, Tau fibril FP inconclusive, Coupling enz 2 and Tau fluor cs inconclusive.
CCC(=O)N1CCc2cc(Br)cc(S(=O)(=O)CCC(=O)N3CCN(c4ccc(OC)cc4)CC3)c21 was read as Tau fibril ThT -16%, Tau fibril FP -13% and Tau fluor cs -21%.
c1cc2c(cc1C1CCCCC1)c1c3n2CCN=C3CCC1 was read as Sfp inh 79µM*, Tau fibril ThT -19%, Tau fibril FP 11%, Coupling enz 4 and Tau fluor cs -18%.
For CN(Cc1ccccc1)c1nc2c(S(=O)(=O)c3ccccc3)nnn2c2ccsc12 the results were Tau fibril ThT 7%, Tau fibril FP -16% and Tau fluor cs 0%.
`c1ccc(Nc2scc(-c3ccccc3)[n+]2Cc2ccco2)cc1` gave Sfp inh 20µM*, Tau fibril ThT inconclusive, Tau fibril FP 1%, Coupling enz -4 and Tau fluor cs inconclusive.
Screening Cc1cc(/C([O-])=C(/C(=S)Nc2ccc(F)cc2)[n+]2ccccc2)c(C)n1Cc1ccccc1Cl returned Sfp inh -15%, Tau fibril ThT inconclusive, Tau fibril FP -5%, Coupling enz -2 and Tau fluor cs -15%.
c1coc(CNc2nc(-c3ccncc3)cs2)c1 was read as Sfp inh 17%, Tau fibril ThT -9%, Tau fibril FP 5%, Coupling enz 7 and Tau fluor cs -3%.
For CCOC(=O)C(C)Sc1nnc(Cn2c(=O)sc3ccccc32)n1-c1ccccc1 (stereo not drawn) the results were Sfp inh 79µM*, Tau fibril ThT -4%, Tau fibril FP -2%, Coupling enz 1 and Tau fluor cs -5%.
O=C1N=C(N2CCOCC2)S/C1=C/c1ccc(-c2ccc(F)cc2)o1 was read as Sfp inh -4%, Tau fibril ThT inconclusive, Tau fibril FP 5%, Coupling enz -1 and Tau fluor cs -15%.
CCN1CCN(c2cc(C)c3cc(NC(=O)/C=C/c4cccc(Cl)c4)ccc3n2)CC1 was read as Tau fibril ThT 3.2µM*, Tau fibril FP 3% and Tau fluor cs 3.5µM*[quencher].
For NC(=O)CC(NC(=O)c1ccccc1)c1ccc(NCc2ccc(F)cc2)c([N+](=O)[O-])c1 (stereo not drawn) the results were Sfp inh -20%, Tau fibril ThT 25µM*, Tau fibril FP 2%, Coupling enz 0 and Tau fluor cs -20%.
Cc1csc2nc(COC(=O)c3cccc(NC(=O)COc4ccccc4Cl)c3)cc(=O)n12 was read as Tau fibril ThT inconclusive, Tau fibril FP -7% and Tau fluor cs -10%.
Cc1c(N=C/C=C2\N(C)c3ccccc3C2(C)C)c(=O)n(-c2ccccc2)n1C was read as Sfp inh 0%, Tau fibril ThT inconclusive, Tau fibril FP 3%, Coupling enz 1 and Tau fluor cs -6%.
For COc1cccc(/C=N/Nc2ncnc(N)c2[N+](=O)[O-])c1OC the results were Sfp inh 45µM*, Tau fibril ThT -13%, Tau fibril FP 2%, Coupling enz 1 and Tau fluor cs -8%.
`Cc1cccc(OCC(=O)NCC2(N3CCN(C)CC3)CCCCC2)c1C` gave Tau fibril ThT -3%, Tau fibril FP 6% and Tau fluor cs -14%.
`C=CCN1C(=O)/C(=C2/C(=O)N(CC(=O)O)c3ccccc32)S/C1=N/c1nccs1` gave Sfp inh -21%, Tau fibril ThT 7.1µM*, Tau fibril FP -19%, Coupling enz 0 and Tau fluor cs inconclusive.
